From PubChem BioAssay AID2314 (National Center for Advancing Translational Sciences (NCATS), 2010)
Hit rate of the full screen: of about 300,000 compounds, about 37,000 (12%) were called active. What follows is part of a selection rich in actives, with near analogues and random picks from the rest. A number with no mark means an inactive call. Rule as the data show it: active = max response mostly above about 13% (no sharp cut-off); inactive = mostly below about 14%.

Test: Cycloheximide Counterscreen for Small Molecule Inhibitors of Shiga Toxin; also: read at 38.3 µM for the half of the compounds with a filed dose; 0% is about no effect
Conditions: cell reporter, cycloheximide protein synthesis inhibition counterscreen; hits give high values

Row | SMILES | max response
1 | COc1ccccc1N=Nc1c(O)[nH]c(=S)[nH]c1=O | 18.5% (active)
2 | CCc1cc(-c2nnc(SCC(=O)NC3CC3)n2C)cs1 | 5.72%
3 | COc1ccc(S(=O)(=O)N2CCN(C)CC2)c(C)c1 | -3.62%
4 | CCCCNC(=O)CSc1nc2ccc(NC(=O)CSc3nnc(COc4ccccc4C)n3C)cc2s1 | 5.25%
5 | Cc1cccc(NC(=O)C(C)SCc2ccccc2)c1 (stereo not given) | 21.6% (active)
6 | O=C(NCCN1CCOCC1)c1ccc(/C=C2\Sc3ccccc3N(Cc3ccc(F)cc3)C2=O)cc1 | 11.1%
7 | COc1ccc(-c2nnc(SCC(=O)c3cccs3)o2)c(OC)c1 | 51.4% (active)
8 | Nc1nc(NCCCN2CCOCC2)nc(Nc2ccccc2)c1[N+](=O)[O-] | -2.59%
9 | Cc1ccc(OCCCn2c(=O)oc3ccccc32)cc1 | 33.3% (active)
10 | O=C(NCC1CCN(Cc2ccccc2Cl)CC1)Nc1cccc(Cl)c1 | 9.67%
11 | CCOc1ccccc1NC(=O)CCS(=O)(=O)c1cccc2nsnc12 | -6.23%
12 | CCOC(=O)CN1C(=O)C(=O)c2cc(C)ccc21 | -1.86%
13 | O=C(NNC(=O)C1C2CCC(C2)C1C(=O)O)c1ccc(Cl)cc1 (stereo not given) | 17.2% (active)
14 | O=C(CN1CCN(S(=O)(=O)/C=C/c2ccccc2)CC1)Nc1ccc(N2CCOCC2)cc1 | -1.05%
15 | O=C1Cc2ccccc2Sc2ccc(Cl)cc21 | 7.71%
16 | N/C(Cc1ccc([N+](=O)[O-])cc1)=N\OC(=O)COc1ccc2ccccc2c1 | -3.82%
17 | CC1=NN(C(N)=S)C(=O)C1N=Nc1cc(Cl)ccc1Cl (stereo not given) | 4.61%
18 | O=C(Nc1ccc2c(c1)OCO2)c1sc2cc(Cl)ccc2c1Cl | 2.36%
19 | COCC1CCN(C(=O)C2CCC(=O)N(CC3CCCCC3)C2)CC1 (stereo not given) | -2.01%
20 | CCOC(=O)C1CCN(c2ncnc3c2c(-c2ccccc2)cn3-c2ccc(C)cc2)CC1 | 1.88%
21 | NC(=O)Cc1ccc2c(c1)[nH]c1ccccc12 | 4.3%
22 | CS(=O)(=O)N(CC(=O)Nc1ccc(F)cc1F)c1cccc([N+](=O)[O-])c1 | 1.91%
23 | O=C(Nc1ccc(Sc2ccc(Br)cc2)cc1)c1ccco1 | 35.2% (active)
24 | CN(C)c1cccc(C(=O)N2CCC(n3nccc3NC(=O)C3CCOC3)CC2)c1 (stereo not given) | 5.41%

Row | SMILES | max response
25 | CCC(=O)N(CCc1ccccc1)Cc1cc2cc(C)ccc2[nH]c1=O | -3.02%
26 | COc1ccc(CCNS(=O)(=O)c2cccc([N+](=O)[O-])c2)cc1 | 4.94%
27 | CC1CCCN(S(=O)(=O)c2ccc(N(C(=O)c3cnccn3)C(C(=O)NC3CCCCC3)c3cccs3)cc2)C1 (stereo not given) | -3.46%
28 | O=C(Nc1ccc(C(=O)N2CCCCC2)cc1)c1cccc([N+](=O)[O-])c1 | -4.06%
29 | O=C(CN1CCN(c2ccccc2)CC1)Nc1ccc(F)cc1 | 0.655%
30 | COc1cc(C)c(C(C)C)cc1S(=O)(=O)n1ccnc1 | 0.42%
31 | CC(=O)c1c(C)[nH]c(C(=O)OCC(=O)Nc2sc3c(c2C#N)CCCC3)c1C | -1.13%
32 | CN(C)c1ccc(C(=S)N2CCN(C(=S)Nc3ccc(Cl)cc3)CC2)cc1 | -2.08%
33 | Cc1cccc(N2CCN(C(=O)c3cccc(S(=O)(=O)N4CCc5ccccc5C4)c3)CC2C)c1 (stereo not given) | 1.1%
34 | Cc1ccc(-n2nc3c(=O)n(C(C)C(=O)NCc4ccc5c(c4)OCO5)nc(C)c3c2C)cc1 (stereo not given) | 7.33%
35 | CCN(CC)S(=O)(=O)c1ccc(-c2cn3ccc(C)cc3n2)cc1 | 45.6% (active)
36 | CCOc1ccccc1NS(=O)(=O)c1cc2c3c(c1)C(C)C(=O)N3CCC2 (stereo not given) | -3.18%
37 | CN(CCc1ccccn1)C1CCCN(S(=O)(=O)c2ccccc2Cl)C1 (stereo not given) | -3.81%
38 | O=C(CCSc1ccccc1)N1CCN(c2ccccc2F)CC1 | 48.8% (active)
39 | CC(C)NC(=O)c1ccc(Cl)cc1Cl | 8.78%
40 | O=C(N/N=C/c1ccc(OC(=O)c2ccccc2Cl)cc1)c1ccc(O)cc1 | -3.06%
41 | Cn1c(=O)[nH]c(=O)c2c1nc(N1CCN(CCO)CC1)n2CCSc1nc2ccccc2s1 | -5.89%
42 | CCOc1ccc(S(=O)(=O)NCc2ccc3c(c2)OCO3)cc1C | -1.1%
43 | CCc1ccc2ncc(C(=O)c3ccccc3)c(N3CCOCC3)c2c1 | 2.65%
44 | O=S(=O)(Nc1ccc(Cl)cn1)c1cnc(Cl)c(Br)c1 | -1.38%
45 | Cc1ccc(Cl)cc1NC(=O)COC(=O)CC(C)(C)C | -0.256%
46 | CCc1c(C)nc(SCC(=O)NC2CCCC2)[nH]c1=O | 4.69%
47 | CNC(=S)N/N=C1\C2CN3CCN(C2)CC1(c1ccccc1)C3 | 0.185%
48 | Cn1cccc1C(=O)N1CCc2ccccc2C1 | 15.5% (active)

Row | SMILES | max response
49 | CONC(=O)c1cc(OCC(F)(F)F)ccc1OCC(F)(F)F | -3.39%
50 | COc1ccc(OC)c(C(=O)NC(CC(N)=O)c2ccc(N3CCC(N4CCCCC4)CC3)c([N+](=O)[O-])c2)c1 (stereo not given) | 4.9%
51 | CCn1c(=O)c2cc(C(=O)Nc3cccc(C(C)=O)c3)sc2c2ccccc21 | -2.44%
52 | CCCCNC(=O)CCNC(=O)c1ccc(C(C)(C)C)cc1 | 5.17%
53 | O=C(NCCCN1CCOCC1)c1ccccc1NS(=O)(=O)c1ccc(F)cc1 | 16.7% (active)
54 | COc1ccc(OC)c(S(=O)(=O)N(C)CC(=O)N2CCN(c3ccccc3)CC2)c1 | 6.23%
55 | CC(C)[C@@H](C(=O)O)N(Cc1cccc(CN([C@H](C(=O)O)C(C)C)S(C)(=O)=O)c1)S(C)(=O)=O | -2.74%
56 | CC(C)Oc1ccc(/C=C(\NC(=O)/C=C/c2ccco2)C(=O)NCCc2nc3ccccc3[nH]2)cc1 | 5.81%
57 | COc1cc(Cl)ccc1OCc1cc(C(=O)N(C)CCc2c(C)n[nH]c2C)no1 | 32.5%
58 | COc1cc(/C=N/NC(=O)c2cc(C)n(-c3ccc(F)cc3)c2C)cc(OC)c1O | 18.9%
59 | COc1ccc(C2/C=C\CN(Cc3ccco3)C(C)C(=O)N2Cc2ccc(F)cc2)cc1 (stereo not given) | 10.6%
60 | CC1CCN(C(=O)c2ccc(CSc3ccc(Cl)cc3)cc2)CC1 | -3.83%
61 | CNC(=S)N1N=C(c2ccccc2)CC1c1ccc(Br)cc1 (stereo not given) | 12.1%
62 | COc1cccc(C(=O)Nc2cccnc2)c1OC | 2.63%
63 | COCC(=O)Nc1c(C(=O)N2CCCC2)oc2ccccc12 | 9.66%
64 | CC(C)(C)NC(=O)NC(=O)COC(=O)C1c2ccccc2Oc2ccccc21 | 0.419%
65 | Cc1[nH]c2ccccc2c1/C=C(/C#N)C(=O)NC(C)C | 16.8% (active)
66 | Cc1coc2c(O)cc3c(c12)OC1(N2CCCCC2)C(=O)NCCCC31 (stereo not given) | -0.492%
67 | Cc1cc(C)c(S(=O)(=O)NCC2CCC(C(=O)NCc3ccc4c(c3)OCO4)CC2)c(C)c1 (stereo not given) | -0.416%
68 | COc1ccc(C(=O)OCC(=O)NCC2CCCCC2)cc1S(=O)(=O)N1CCCc2ccccc21 | -2.88%
69 | Cn1c(Nc2cccc(Cl)c2)nc2ccccc21 | 33.5% (active)
70 | O=C(Nc1ccc(S(=O)(=O)NCC2CCCO2)cc1)c1ccc(F)cc1 (stereo not given) | -1.11%
71 | O=C(CCn1c(=S)[nH]c2cc3c(cc2c1=O)OCO3)NCc1ccc(Cl)cc1 | 12.5%
72 | CCOC(=O)Cn1c(=O)n(Cc2ccc(OC)cc2)c(=O)c2cccnc21 | -5.57%

Row | SMILES | max response
73 | Cc1cc(O)ccc1-c1cnc2ccccc2n1 | 34.4% (active)
74 | C/C(=N/Nc1nc(-c2ccccc2)c(CC(=O)O)s1)c1ccccc1 | 35% (active)
75 | CCCCn1c(O)c(C(CC)=NCc2ccco2)c(=O)[nH]c1=O | -4.03%
76 | CN(C)C(=S)Nc1ccc(Br)cc1Cl | -1.09%
77 | O=C(NCCc1csc(-c2ccccc2)n1)c1ccccc1F | 17.6% (active)
78 | COc1ccc(-c2[nH]ncc2CN(C)Cc2cc(C)[nH]n2)c(F)c1 | 7.91%
79 | COc1ccc(S(=O)(=O)N(CC(=O)NCc2ccco2)c2ccc(F)cc2)cc1 | -2.34%
80 | CCn1nnnc1SCC(=O)Nc1ccc(N(C)C)cc1 | 25.2% (active)
81 | O=C(Nc1cccnc1)c1cc(Cl)ccc1Cl | 1.75%
82 | C/C(=N/OC(=O)c1cccc(C(F)(F)F)c1)c1cnccn1 | -2.87%
83 | CCOC(=O)c1[nH]c2c(c1C)C(=O)CC(c1ccc(N(C)C)cc1)C2 (stereo not given) | 25.5% (active)
84 | Cc1cc(C)n(-c2cc(Oc3ccccc3)ncn2)n1 | 21.7%
85 | CC1CCN(Cc2nc(-c3ccc(Cl)cc3)no2)CC1 | 14.8% (active)
86 | CSc1ccc(S(=O)(=O)N2CCC(C(=O)NCCc3ccccc3)CC2)cc1 | 0.47%
87 | CC(C)(COC(=O)Nc1ccccc1)COC(=O)Nc1ccccc1 | 19% (active)
88 | CCCOc1ccc(-c2nc(N)n[nH]2)cc1 | 27.8% (active)
89 | C=CCN1C(=O)NC(=O)/C(=C/c2ccc(OCC(=O)Nc3ccc(C)cc3)cc2)C1=O | 14.5% (active)
90 | Cc1cc(C(=O)Nc2c(C)nn(Cc3ccccc3)c2C)on1 | -4.11%
91 | COc1ccc(/C=C(\NC(=O)c2ccc(OCC(C)C)cc2)C(=O)OCc2ccco2)cc1 | -1.98%
92 | Cc1ccccc1C1=NC(C(F)(F)F)(C(F)(F)F)c2c(n(-c3ccc(F)cc3)c(=O)[nH]c2=O)N1 | -1.61%
93 | CCCCN(C)CCCNC(=O)c1cc(-c2cccs2)nc2ccccc12 | -4.95%
94 | CCOc1ccccc1NC(=O)COc1ccc(S(=O)(=O)N2CCCC2)cc1 | -2.13%
95 | COc1ccc(C2C(C#N)=C(N)Oc3cc(N)ccc32)cc1OC (stereo not given) | 11.4%
